# Data as given in article PMC7862700, “An all-to-all approach to the identification of sequence-specific readers for epigenetic DNA modifications on cytosine”.
# Key:
# Assay in all cases: DAPPL (digital affinity profiling via proximity ligation, sequencing); 10 mM Tris-HCl pH 7.5, 50 mM NaCl, 1 mM DTT, 4% glycerol, room temperature, 30 min; GST-TFs on glutathione beads, 16-mer random dsDNA library, 0.1% formaldehyde crosslink after washing; high values mean tight binding
# Conditions in all cases: protein: recombinant; tags: N-terminal GST; dsDNA, one strand shown
# FLI1 = target: T1, FLI1 (Homo sapiens, UniProt Q01543 1-452)
# T1 sequence: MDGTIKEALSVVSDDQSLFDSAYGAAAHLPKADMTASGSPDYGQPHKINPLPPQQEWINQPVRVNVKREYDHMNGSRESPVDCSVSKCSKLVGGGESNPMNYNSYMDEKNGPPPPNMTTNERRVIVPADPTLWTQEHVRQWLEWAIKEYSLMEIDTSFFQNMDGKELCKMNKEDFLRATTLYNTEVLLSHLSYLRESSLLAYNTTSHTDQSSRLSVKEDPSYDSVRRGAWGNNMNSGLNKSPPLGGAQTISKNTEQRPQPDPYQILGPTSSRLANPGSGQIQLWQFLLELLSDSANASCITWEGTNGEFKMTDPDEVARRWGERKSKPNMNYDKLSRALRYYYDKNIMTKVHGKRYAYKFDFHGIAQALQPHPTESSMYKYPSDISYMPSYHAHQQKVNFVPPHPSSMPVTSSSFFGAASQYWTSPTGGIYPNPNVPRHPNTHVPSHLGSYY
# Method in brief: (§1)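 Sequencing on an Illumina NextSeq500 followed washing, crosslinking with 0.1% formaldehyde, proximity ligation (BsaI/T4 ligase, 1 h, 37 °C) and PCR amplification of pools that had been incubated for 30 min at room temperature with 200 nmole of a random double-stranded 16-mer DNA library in Tris/NaCl/DTT/glycerol buffer. Each pool held DNA-barcoded human transcription factors, expressed in yeast as GST fusions and captured on glutathione beads, plus a tag-only sample. Binding signal is a hexamer's read frequency for a factor divided by its frequency in the tag-only sample.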
# ELK1 = target: T2, ELK1 (Homo sapiens, UniProt P19419 1-428)
# T2 sequence: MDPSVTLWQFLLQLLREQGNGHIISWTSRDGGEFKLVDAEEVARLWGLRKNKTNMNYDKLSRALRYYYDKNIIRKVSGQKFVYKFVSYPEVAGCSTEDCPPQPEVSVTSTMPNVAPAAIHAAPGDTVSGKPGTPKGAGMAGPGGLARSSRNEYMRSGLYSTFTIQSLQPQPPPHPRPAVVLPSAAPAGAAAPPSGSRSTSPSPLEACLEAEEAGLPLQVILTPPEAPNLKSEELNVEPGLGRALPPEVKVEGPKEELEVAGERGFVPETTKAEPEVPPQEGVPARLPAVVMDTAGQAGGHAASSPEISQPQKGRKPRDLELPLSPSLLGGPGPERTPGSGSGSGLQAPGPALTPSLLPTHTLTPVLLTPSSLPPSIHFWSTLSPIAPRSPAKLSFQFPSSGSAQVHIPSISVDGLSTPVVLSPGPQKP
# Method in brief: as §1
# GABPA = target: T3, GABPA (Homo sapiens, UniProt Q06546 1-454)
# T3 sequence: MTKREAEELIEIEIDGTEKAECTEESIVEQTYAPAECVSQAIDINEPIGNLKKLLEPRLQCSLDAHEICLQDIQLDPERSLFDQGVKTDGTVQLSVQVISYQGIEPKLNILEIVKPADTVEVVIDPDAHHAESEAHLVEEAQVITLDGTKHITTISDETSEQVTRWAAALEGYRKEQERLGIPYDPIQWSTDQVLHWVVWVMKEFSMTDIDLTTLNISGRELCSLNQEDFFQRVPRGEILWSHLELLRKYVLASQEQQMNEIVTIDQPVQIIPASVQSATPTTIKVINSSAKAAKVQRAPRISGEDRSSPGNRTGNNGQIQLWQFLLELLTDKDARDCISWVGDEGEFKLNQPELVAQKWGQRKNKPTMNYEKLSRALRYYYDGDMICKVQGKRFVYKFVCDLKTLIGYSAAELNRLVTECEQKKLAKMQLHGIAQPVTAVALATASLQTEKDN
# Method in brief: as §1
# ERG = target: T4, ERG (Homo sapiens, UniProt P11308 1-479)
# T4 sequence: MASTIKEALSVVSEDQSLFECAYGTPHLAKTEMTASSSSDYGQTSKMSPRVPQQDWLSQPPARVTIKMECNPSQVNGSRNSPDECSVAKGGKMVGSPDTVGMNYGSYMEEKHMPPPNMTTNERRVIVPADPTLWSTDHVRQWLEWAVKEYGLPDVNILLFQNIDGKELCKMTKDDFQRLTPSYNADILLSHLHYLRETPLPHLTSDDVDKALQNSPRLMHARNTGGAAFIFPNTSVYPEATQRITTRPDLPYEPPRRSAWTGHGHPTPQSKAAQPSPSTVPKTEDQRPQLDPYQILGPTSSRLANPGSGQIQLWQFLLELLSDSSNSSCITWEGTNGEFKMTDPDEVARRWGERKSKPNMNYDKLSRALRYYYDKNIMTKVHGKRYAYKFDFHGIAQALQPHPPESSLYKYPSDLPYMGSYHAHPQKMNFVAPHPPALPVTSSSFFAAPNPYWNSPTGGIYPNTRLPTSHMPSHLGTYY
# Method in brief: as §1
# ELF1 = ELF1 (Homo sapiens, UniProt P32519 1-619)
# Chain of ELF1 (P32519 whole entry): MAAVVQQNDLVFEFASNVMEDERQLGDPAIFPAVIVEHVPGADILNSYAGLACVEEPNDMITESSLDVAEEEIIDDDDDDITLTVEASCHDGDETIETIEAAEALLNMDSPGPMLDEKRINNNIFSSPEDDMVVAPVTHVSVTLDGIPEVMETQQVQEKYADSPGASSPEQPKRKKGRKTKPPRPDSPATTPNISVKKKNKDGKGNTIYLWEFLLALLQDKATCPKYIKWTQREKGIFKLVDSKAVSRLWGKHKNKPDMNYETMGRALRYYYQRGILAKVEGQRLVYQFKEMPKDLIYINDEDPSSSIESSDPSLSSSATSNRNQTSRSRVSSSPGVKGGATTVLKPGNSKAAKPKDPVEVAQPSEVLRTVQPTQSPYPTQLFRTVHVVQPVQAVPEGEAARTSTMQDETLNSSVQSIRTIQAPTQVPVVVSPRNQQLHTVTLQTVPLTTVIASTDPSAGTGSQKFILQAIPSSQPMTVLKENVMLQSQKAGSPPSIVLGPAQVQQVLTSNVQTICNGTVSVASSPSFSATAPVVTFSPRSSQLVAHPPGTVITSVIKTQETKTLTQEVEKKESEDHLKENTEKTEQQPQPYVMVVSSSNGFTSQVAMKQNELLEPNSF
# Method in brief: as §1
# EHF = target: T5, EHF (Homo sapiens, UniProt Q9NZC4 1-300)
# T5 sequence: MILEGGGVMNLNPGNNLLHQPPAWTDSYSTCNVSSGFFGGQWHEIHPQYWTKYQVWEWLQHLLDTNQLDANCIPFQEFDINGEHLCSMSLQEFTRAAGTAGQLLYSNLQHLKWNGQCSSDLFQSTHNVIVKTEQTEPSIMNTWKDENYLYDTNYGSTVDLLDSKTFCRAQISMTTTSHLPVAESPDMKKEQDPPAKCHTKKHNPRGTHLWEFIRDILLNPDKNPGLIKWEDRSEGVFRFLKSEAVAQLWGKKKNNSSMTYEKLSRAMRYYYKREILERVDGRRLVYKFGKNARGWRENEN
# Method in brief: as §1
# SPI1 = SPI1 (Homo sapiens, UniProt P17947 1-270)
# Method in brief: as §1
# SPIB = SPIB (Homo sapiens, UniProt Q01892 1-262)
# Chain of SPIB (Q01892 whole entry): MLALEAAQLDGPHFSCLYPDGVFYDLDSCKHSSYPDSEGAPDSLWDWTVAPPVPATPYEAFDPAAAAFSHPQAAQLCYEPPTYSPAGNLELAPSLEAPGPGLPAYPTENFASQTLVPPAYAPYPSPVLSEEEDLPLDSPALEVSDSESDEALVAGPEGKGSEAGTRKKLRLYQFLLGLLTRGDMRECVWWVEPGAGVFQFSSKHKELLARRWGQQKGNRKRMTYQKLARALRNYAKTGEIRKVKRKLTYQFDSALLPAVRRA
# Method in brief: as §1
# ELK3 = target: T6, ELK3 (Homo sapiens, UniProt P41970 1-407)
# T6 sequence: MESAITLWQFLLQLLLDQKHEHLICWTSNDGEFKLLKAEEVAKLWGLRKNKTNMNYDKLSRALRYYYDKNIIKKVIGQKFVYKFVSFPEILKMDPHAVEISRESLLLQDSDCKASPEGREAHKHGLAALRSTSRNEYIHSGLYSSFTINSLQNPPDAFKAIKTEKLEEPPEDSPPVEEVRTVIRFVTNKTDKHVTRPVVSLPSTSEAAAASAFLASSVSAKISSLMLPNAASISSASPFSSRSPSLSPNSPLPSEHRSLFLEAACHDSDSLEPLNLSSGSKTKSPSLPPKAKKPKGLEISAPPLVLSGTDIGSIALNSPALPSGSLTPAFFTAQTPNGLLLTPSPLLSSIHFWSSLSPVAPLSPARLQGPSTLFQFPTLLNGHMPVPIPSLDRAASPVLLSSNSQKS
# Method in brief: as §1
Sequence,binding signal (FLI1),binding signal (ELK1),binding signal (GABPA),binding signal (ERG),binding signal (ELF1),binding signal (EHF),binding signal (SPI1),binding signal (SPIB),binding signal (ELK3)
TCACCT,"1.25 fold enrichment (6-mer frequency, TF over GST control)","1.31 fold enrichment (6-mer frequency, TF over GST control)","1.27 fold enrichment (6-mer frequency, TF over GST control)","1.23 fold enrichment (6-mer frequency, TF over GST control)","1.2 fold enrichment (6-mer frequency, TF over GST control)","1.21 fold enrichment (6-mer frequency, TF over GST control)","1.21 fold enrichment (6-mer frequency, TF over GST control)","1.13 fold enrichment (6-mer frequency, TF over GST control)","1.22 fold enrichment (6-mer frequency, TF over GST control)"
CTGCGC,"1.18 fold enrichment (6-mer frequency, TF over GST control)","1.4 fold enrichment (6-mer frequency, TF over GST control)","1.34 fold enrichment (6-mer frequency, TF over GST control)","1.37 fold enrichment (6-mer frequency, TF over GST control)","1.45 fold enrichment (6-mer frequency, TF over GST control)","1.4 fold enrichment (6-mer frequency, TF over GST control)","1.31 fold enrichment (6-mer frequency, TF over GST control)","1.34 fold enrichment (6-mer frequency, TF over GST control)","1.22 fold enrichment (6-mer frequency, TF over GST control)"
ACCTGC,"1.37 fold enrichment (6-mer frequency, TF over GST control)","1.52 fold enrichment (6-mer frequency, TF over GST control)","1.39 fold enrichment (6-mer frequency, TF over GST control)","1.39 fold enrichment (6-mer frequency, TF over GST control)","1.54 fold enrichment (6-mer frequency, TF over GST control)","1.67 fold enrichment (6-mer frequency, TF over GST control)","1.46 fold enrichment (6-mer frequency, TF over GST control)","1.39 fold enrichment (6-mer frequency, TF over GST control)","1.33 fold enrichment (6-mer frequency, TF over GST control)"
CCTTAC,"1.31 fold enrichment (6-mer frequency, TF over GST control)","1.35 fold enrichment (6-mer frequency, TF over GST control)","1.37 fold enrichment (6-mer frequency, TF over GST control)","1.31 fold enrichment (6-mer frequency, TF over GST control)","1.34 fold enrichment (6-mer frequency, TF over GST control)","1.28 fold enrichment (6-mer frequency, TF over GST control)","1.28 fold enrichment (6-mer frequency, TF over GST control)","1.33 fold enrichment (6-mer frequency, TF over GST control)","1.22 fold enrichment (6-mer frequency, TF over GST control)"
GATGGC,"1.27 fold enrichment (6-mer frequency, TF over GST control)","1.36 fold enrichment (6-mer frequency, TF over GST control)","1.34 fold enrichment (6-mer frequency, TF over GST control)","1.3 fold enrichment (6-mer frequency, TF over GST control)","1.34 fold enrichment (6-mer frequency, TF over GST control)","1.33 fold enrichment (6-mer frequency, TF over GST control)","1.37 fold enrichment (6-mer frequency, TF over GST control)","1.41 fold enrichment (6-mer frequency, TF over GST control)","1.19 fold enrichment (6-mer frequency, TF over GST control)"
CCCGCC,"1.46 fold enrichment (6-mer frequency, TF over GST control)","1.75 fold enrichment (6-mer frequency, TF over GST control)","1.57 fold enrichment (6-mer frequency, TF over GST control)","1.5 fold enrichment (6-mer frequency, TF over GST control)","1.58 fold enrichment (6-mer frequency, TF over GST control)","1.53 fold enrichment (6-mer frequency, TF over GST control)","1.44 fold enrichment (6-mer frequency, TF over GST control)","1.31 fold enrichment (6-mer frequency, TF over GST control)","1.63 fold enrichment (6-mer frequency, TF over GST control)"
CTTCTT,"1.44 fold enrichment (6-mer frequency, TF over GST control)","1.58 fold enrichment (6-mer frequency, TF over GST control)","1.5 fold enrichment (6-mer frequency, TF over GST control)","1.63 fold enrichment (6-mer frequency, TF over GST control)","1.65 fold enrichment (6-mer frequency, TF over GST control)","1.53 fold enrichment (6-mer frequency, TF over GST control)","1.61 fold enrichment (6-mer frequency, TF over GST control)","1.44 fold enrichment (6-mer frequency, TF over GST control)","1.61 fold enrichment (6-mer frequency, TF over GST control)"
